Screening results as filed in PubChem BioAssay.
In the library only some 10% were active in any assay of this set; here they are far more common.
G9a block = G9a (human) methyltransferase inhibition; Q96KQ7; AID 504332; hit rate 8.8% among 350,000; G9a H3K9 monomethylation, AlphaScreen, 2 h; Potency, µM (highest dose often 102 µM), without a hit: at the highest dose activity, negative = inhibition, usual class: inhibitors; also: potency is read from the fitted curve at half-maximal effect; % is scaled to controls: 0 for no effect and ±100 for the full control effect; nearly all actives have a fitted effect of over 75% in size
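G9a (20 nM) was preincubated 15 min with compound, then reacted 2 h at room temperature with 500 nM biotin-H3K9 peptide and 20 µM SAM. Monomethyl-H3K9 detected by AlphaScreen using anti-H3K9me1 antibody.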
HP1b chromo inh = HP1-beta chromodomain-methylated histone interaction inhibition; P83916; AlphaScreen HP1-beta / biotin-H3K9me3 peptide binding; Potency, µM (highest dose often 114 µM), for the others: at the top dose activity change, negative = inhibition, hits mostly inhibitors; hit rate 0.56% among 390,000; also: potency is read from the fitted curve at half-maximal effect; nearly all actives have a fitted effect of over 70% in size
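HP1-beta protein (50 nM final) preincubated 30 min at room temperature with biotinylated H3(1-18)K9me3 peptide (50 nM) in PBS pH 7.4, 0.01% Tween-20, then compound added for 30 min. AlphaScreen streptavidin donor/nickel chelate acceptor beads (10 ug/mL final), 30 min dark, luminescence read.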
BAZ2B inh = BAZ2B (human) inhibition. Q9UIF8. AlphaScreen BAZ2B-H3K14Ac peptide displacement. Potency, µM (top dose mostly 114 µM), inactives show top-dose activity change, negative = inhibition, hits mostly inhibitors. hit rate 4.4% among 360,000. AID 504333; also: potency is read from the fitted curve at half-maximal effect; % is scaled to controls: 0 for no effect and ±100 for the full control effect; nearly all actives have a fitted effect of over 60% in size
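Inhibition is scored as reduced AlphaScreen emission. The BAZ2B/b-H3(5-23)K14Ac complex (50 nM each) in PBS pH 7.4, 0.01% Tween-20 meets compound (up to 110 uM) for 30 min at RT before bead addition.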
JMJD2A Tudor inh = inhibitors of human JMJD2A Tudor domain. O75164. AlphaScreen JMJD2A-Tudor / H3K4me3 peptide binding. Potency, µM (series often up to 114 µM), for inactives: at the top dose activity change, negative = inhibition, usual class: inhibitors. hit rate 4.4% among 390,000. AID 504339; also: potency is read from the fitted curve at half-maximal effect; % is scaled to controls: 0 for no effect and ±100 for the full control effect; nearly all actives have a fitted effect of over 50% in size
Six1-Eya2 blk = Six1/Eya2 interaction inhibition; Q15475+O00167; AlphaScreen GST-Six1/His-Eya2 binding, biochemical; hits give low values; activity change, % (no concentration beside the values); hit rate 0.56% among 360,000; in the data active = activity change below about -65%; inconclusive = mostly about -30% to -63%; also: % is scaled to controls: 0 for no effect and ±100 for the full control effect
Target sequence (O00167 whole entry, looked up): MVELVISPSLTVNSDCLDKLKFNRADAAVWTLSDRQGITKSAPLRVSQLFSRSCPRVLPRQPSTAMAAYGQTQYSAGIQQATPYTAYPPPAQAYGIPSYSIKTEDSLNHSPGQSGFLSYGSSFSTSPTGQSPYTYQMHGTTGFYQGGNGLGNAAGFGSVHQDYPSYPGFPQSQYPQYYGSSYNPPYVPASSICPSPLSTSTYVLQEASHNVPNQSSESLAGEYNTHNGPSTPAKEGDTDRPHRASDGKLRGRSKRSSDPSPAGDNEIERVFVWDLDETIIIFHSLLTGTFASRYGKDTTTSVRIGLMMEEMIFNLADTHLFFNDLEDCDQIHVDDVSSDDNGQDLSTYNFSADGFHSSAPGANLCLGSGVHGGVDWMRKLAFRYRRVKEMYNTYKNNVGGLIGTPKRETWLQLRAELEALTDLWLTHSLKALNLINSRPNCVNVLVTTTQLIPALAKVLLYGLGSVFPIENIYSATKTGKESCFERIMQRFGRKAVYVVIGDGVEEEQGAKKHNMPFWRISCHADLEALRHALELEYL
Target sequence (Q15475 whole entry, looked up): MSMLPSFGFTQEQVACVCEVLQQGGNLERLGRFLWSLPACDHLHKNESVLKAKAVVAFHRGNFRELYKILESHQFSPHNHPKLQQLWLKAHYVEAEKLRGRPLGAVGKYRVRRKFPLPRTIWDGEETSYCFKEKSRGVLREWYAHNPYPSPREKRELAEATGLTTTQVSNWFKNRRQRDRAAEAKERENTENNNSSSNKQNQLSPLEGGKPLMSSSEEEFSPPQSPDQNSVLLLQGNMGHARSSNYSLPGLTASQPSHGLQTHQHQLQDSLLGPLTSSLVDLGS
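Compounds are tested against tagged Six1 and Eya2 proteins bridged by glutathione donor and nickel acceptor beads; after a one-hour incubation at 37 °C without light, AlphaScreen emission is recorded.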
CtBP-E1A inh = CtBP/E1A binding inhibition; AlphaScreen GST-E1A/His-CtBP binding, 1536-well; hits give low values; activity change, % (test concentration not listed); hit rate 0.49% among 340,000; AID 651724; in the data active = activity change below about -65%; inconclusive = mostly about -30% to -63%; also: % is scaled to controls: 0 for no effect and ±100 for the full control effect
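Protein mix (5X: 125 nM each GST-E1A, His-CtBP) was incubated with pinned compound 2 h at 37 deg C in dark, in 50 mM Tris pH 8.0 buffer with 300 mM NaCl. Glutathione donor and nickel acceptor beads followed; AlphaScreen signal read after 1 h.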
The depositor's hits bear a star; ? = inconclusive; / = no result given; [ ] = another dose, or the depositor's remark. Unless noted, calls follow the shape of the dose curve; as a rule, active = well fitted inhibition curve with a large enough effect; inconclusive = small, poorly fitted or top-dose-only effect; inactive = no such curve, though single readings can be large or run the other way.

SMILES	G9a block	HP1b chromo inh	BAZ2B inh	JMJD2A Tudor inh	Six1-Eya2 blk	CtBP-E1A inh
CCOc1ccccc1CNC(=O)c1cccn1-c1nnc(N2CCCCC2)s1	-18%[59 µM]	-3%	-26%	-27%	/	/
O=C(Nc1nc(-c2ccccn2)cs1)c1cc(Cl)ccc1[N+](=O)[O-]	5.6µM*	?	14µM*	56µM*	-91*	?
CC(=O)c1cccc(NC(=O)/C(=C\c2cccnc2)NC(=O)c2ccccc2)c1	14%	24%	-2%	8%	1	-15
CCOC(=O)N1CCC(N2C(=O)c3ccccc3C2Nc2ccc(S(=O)(=O)N3CCCCC3)cc2)CC1 (configuration not stated)	40µM*	/	-6%	/	/	/
NC(c1ccccc1)c1ccncc1 (configuration not stated)	45µM*	29%	?	4%	-1	/
Oc1ccccc1Nc1nc(-c2ccccc2)c2cc(Cl)ccc2n1	-11%[59 µM]	23%	-15%	-25%	/	/
O=C(O)CSc1nnc(-c2cccs2)n1-c1ccc(Cl)cc1	?	?	-18%	18µM*	-2	2
CC(=O)Oc1ccc(N(C(C)=O)S(=O)(=O)c2ccc(C)cc2C)c2ccccc12	15%[59 µM]	?	-1%	-12%	-12	2
S=C(NCc1ccccc1)C(=S)NCc1ccccc1	/	?	/	35µM*	?	?
CC(C)c1ccc(NC(=O)C2CCCN(S(=O)(=O)c3ccc4[nH]c(=O)ccc4c3)C2)cc1 (configuration not stated)	16%[59 µM]	67%	-3%	3%	/	/
CC1Cc2ccccc2N1C(=O)c1ccc(N2CCCC2)c([N+](=O)[O-])c1 (configuration not stated)	?	-15%	25µM*	45µM*	?	?
Cc1ccc2sc(N(CCCN(C)C)C(=O)c3ccc(S(=O)(=O)N(C)C)cc3)nc2c1C	?	31%	/	-4%	-5	-13
COc1ccc(NC(=O)N2CCN(S(=O)(=O)c3ccc4c(ccn4C)c3)CC2)c(OC)c1	4%[59 µM]	0%[57 µM]	-27%	-34%	/	/
CCOC(=O)C(=Cc1ccc(-n2ccnc2)cc1)C(=O)OCC	45µM*	34%	?	-15%	7	0
N#CCCN1CCN(C(=S)c2ccc(-c3cc(Cl)ccc3Cl)o2)CC1	18µM*	?	?	40µM*	-13	?
Cc1n[nH]c(=O)c2c(NC(=O)COC(=O)/C=C/c3cccc(C(F)(F)F)c3)oc(C)c12	10µM*	40%	6%	-20%	-1	4
CC(=NNC(=O)c1ccncc1)c1ccc2ccccc2c1O	/	35%	/	-3%	?	?
Cc1ccc2c(CC(=O)Nc3ccc(S(=O)(=O)N4CCCCC4C)cc3)coc2c1 (configuration not stated)	?	0%	-22%	-22%	/	/
COc1ccc(N=c2scc(-c3ccc(OC)cc3)n2CCO)cc1	?	?	32µM*	?	?	?
CCOC(=O)c1c(NC(=O)COC(=O)c2cnccn2)sc(C(=O)NC)c1C	8%[0.501 µM]	20%	-6%	-14%	-4	16
Cc1cccc(NC(=O)CSc2ncc(-c3ccc(Br)cc3)[nH]2)c1	2%[59 µM]	33%	2%	-10%	/	/
O=C(CNc1ccc(Br)cc1)c1ccccc1	?	22%	7%	-10%	-1	8
O=C(CCCC(=O)Nc1cccc(Br)c1)N/N=C/c1cc([N+](=O)[O-])ccc1O	/	27%	1%	?	-67*	-82*
CCOC(=O)Cc1c(C)nc2c(-c3ccc(Cl)cc3)c(C)[nH]n2c1=O	50µM*	37%	8%	-18%	?	14
CCOc1ccc(NC(=O)c2cnn3c2NC(c2cccc(OC)c2)=CC3c2ccccc2)cc1 (configuration not stated)	-4%[59 µM]	27%	-7%	-14%	/	/
